Measured values taken from PubChem BioAssay (NCI).
Compounds without any hit were thinned out: in the full panel of roughly 79,000, 15% have a hit. Calls of active or inactive are those of the source. No stated cut-off is given here; in the data, active means growth inhibition above about 70%; inactive means the rest.

Legend:
[1] = NCI Yeast Anticancer Drug Screen. Data for the wt2 strain (AID 169);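 further: 0% = growth of vehicle-treated yeast cultures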; conditions: S. cerevisiae wt2 strain growth inhibition, hits give high values
Method in brief: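 Against vehicle-treated controls, the growth of yeast exposed to each compound was compared, and the inhibition was recorded.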

[2] = NCI Yeast Anticancer Drug Screen. Data for the mlh1 strain (AID 171);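 further: 0% = growth of vehicle-treated control cultures of the same strain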; conditions: S. cerevisiae mlh1 strain growth inhibition, hits give high values
Method in brief: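 Measured: yeast growth. Reference: vehicle-treated controls. Organism: strain with a defined alteration affecting DNA damage repair or cell cycle control, treated with compound.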

[3] = NCI Yeast Anticancer Drug Screen. Data for the sgs1 strain (AID 173);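 further: 0% = growth of vehicle-only control cultures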; conditions: S. cerevisiae sgs1 mutant, hits give high values
Method in brief: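 Each compound was added to cultures of the altered yeast strain. Growth was recorded, and inhibition was derived by comparison with vehicle controls.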

[4] = NCI Yeast Anticancer Drug Screen. Data for the mlh1 rad18 strain (AID 175); conditions: S. cerevisiae mlh1 rad18 strain growth inhibition, hits give high values
Method in brief: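 Genetically defined yeast (DNA repair-deficient) exposed to compounds; growth inhibition determined relative to vehicle.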

[5] = NCI Yeast Anticancer Drug Screen. Data for the rad18 strain (AID 177); conditions: S. cerevisiae rad18 mutant growth inhibition, hits give high values
Method in brief: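 Vehicle-treated cultures served as the baseline for scoring compound-induced growth inhibition in DNA-repair-mutant yeast.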

[6] = NCI Yeast Anticancer Drug Screen. Data for the rad52 strain (AID 147);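 further: 0% = growth of vehicle-treated control cultures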; conditions: S. cerevisiae rad52 mutant growth inhibition, hits give high values
Method in brief: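 The repair-mutant yeast strain was incubated with compounds, then growth was read and inhibition derived relative to vehicle.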

[7] = NCI Yeast Anticancer Drug Screen. Data for the wt1 strain (AID 149);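 further: 0% = growth of vehicle-treated wt1 cultures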; conditions: S. cerevisiae wt1 strain (SPY 50644) growth inhibition, hits give high values
Method in brief: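 Using yeast strain wt1, compound-induced growth inhibition was determined against vehicle-treated cultures.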

[8] = NCI Yeast Anticancer Drug Screen. Data for the rad50EPP+ strain (AID 151);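 further: 0% = growth of vehicle-treated control cultures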; conditions: S. cerevisiae rad50 mutant strain, hits give high values
Method in brief: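 Vehicle-normalised growth inhibition; rad50EPP+ yeast strain, altered in DNA damage repair, compound-treated.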

[9] = NCI Yeast Anticancer Drug Screen. Data for the mgt1 strain (AID 153); conditions: S. cerevisiae mgt1 mutant growth inhibition, hits give high values
Method in brief: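 Vehicle-normalized growth inhibition is determined in mgt1 yeast, a strain selected for a defined alteration in DNA repair or cell cycle control.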

[10] = NCI Yeast Anticancer Drug Screen. Data for the rad50 strain (AID 155);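 further: 0% = growth of vehicle-only cultures of the same strain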; conditions: S. cerevisiae rad50 strain growth inhibition, hits give high values
Method in brief: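 Relative growth inhibition (compound vs vehicle) was measured in yeast with a defined repair-gene alteration.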

[11] = NCI Yeast Anticancer Drug Screen. Data for the mec2-1 strain (AID 157); conditions: S. cerevisiae mec2-1 strain, hits give high values
Method in brief: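 Mutant yeast (mec2-1) grown with compound; growth inhibition relative to vehicle control reported.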

[12] = NCI Yeast Anticancer Drug Screen. Data for the rad14 strain (AID 159);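 further: 0% = growth of vehicle-treated control cultures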; conditions: S. cerevisiae rad14 strain growth inhibition, hits give high values
Method in brief: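 Screen for anticancer potential: a yeast strain altered in DNA damage repair is grown with compound, and reduced growth is quantified against vehicle controls.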

[13] = NCI Yeast Anticancer Drug Screen. Data for the sgs1 mgt1 strain (AID 161);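 further: 0% = growth of cultures given vehicle only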; conditions: S. cerevisiae sgs1 mgt1 strain, hits give high values
Method in brief: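 This yeast growth screen uses a strain with defined DNA-repair lesions; compound-treated growth is compared with vehicle-treated growth.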

[14] = NCI Yeast Anticancer Drug Screen. Data for the CLN2oe strain (AID 163);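 further: 0% = growth of vehicle-only control cultures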; conditions: S. cerevisiae CLN2oe strain, hits give high values
Method in brief: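 Compounds are applied to yeast harbouring a defined cell-cycle control change; reduced growth compared with vehicle-treated controls gives the value.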

[15] = NCI Yeast Anticancer Drug Screen. Data for the cln2 rad14 strain (AID 165);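 further: 0% = growth equal to vehicle treated cultures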; conditions: S. cerevisiae cln2 rad14 strain, hits give high values
Method in brief: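 Readout is yeast growth inhibition versus vehicle-treated controls, using a strain with cln2 and rad14 alterations exposed to compound.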

[16] = NCI Yeast Anticancer Drug Screen. Data for the bub3 strain (AID 167); conditions: S. cerevisiae bub3 mutant strain, hits give high values
Method in brief: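 Screening used yeast with an engineered genetic alteration affecting cell cycle control. Compound-exposed cultures were compared with vehicle cultures, and reduced growth was taken as inhibition.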

[17] = at 5.0 µM (retest, dose inferred, filed as 0.5)
[18] = at 50.0 µM (retest, dose inferred, filed as 5.0)

Measured: growth inhibition

S=C1C(=Nc2ccccc2)N(c2ccccc2)/C(=N\c2ccccn2)N1c1ccccc1
active: [1]; at 33.0 µM 99% | [1]; at 100.0 µM 95% | [2]; at 33.0 µM 99% | [2]; at 100.0 µM 96% | [3]; at 33.0 µM 99% | [3]; at 100.0 µM 94% | [4]; [17] 76% | [4]; [18] 97% | [4]; at 50.0 µM 97.8% | [5]; at 33.0 µM 99% | [5]; at 100.0 µM 87%
inactive: [1]; at 1.2 µM -4% | [1]; at 3.7 µM -2% | [1]; at 11.0 µM 27% | [2]; at 1.2 µM -5% | [2]; at 3.7 µM -2% | [2]; at 11.0 µM 37% | [3]; at 1.2 µM -2% | [3]; at 3.7 µM 4% | [3]; at 11.0 µM 66% | [5]; at 1.2 µM -3% | [5]; at 3.7 µM -3% | [5]; at 11.0 µM 57%

O=C(c1ccccc1)[C@H]1Nc2ccc(Cl)cc2[C@H]2OCCC[C@@H]12
active: [6]; at 100.0 µM 86% | [7]; at 100.0 µM 88% | [9]; at 100.0 µM 88% | [10]; at 100.0 µM 91% | [11]; at 100.0 µM 90% | [12]; at 100.0 µM 83% | [14]; at 100.0 µM 85% | [16]; at 33.0 µM 86% | [16]; [18] 93% | [16]; at 50.0 µM 82.5% | [16]; at 100.0 µM 95% | [1]; at 100.0 µM 81% | [2]; at 100.0 µM 91% | [3]; at 100.0 µM 94% | [5]; at 100.0 µM 92%
inactive: [6]; at 1.2 µM -16% | [6]; at 3.7 µM -40% | [6]; at 11.0 µM -19% | [6]; at 33.0 µM 22% | [7]; at 1.2 µM -7% | [7]; at 3.7 µM -6% | [7]; at 11.0 µM -2% | [7]; at 33.0 µM 24% | [8]; at 1.2 µM -16% | [8]; at 3.7 µM -20% | [8]; at 11.0 µM -25% | [8]; at 33.0 µM -2% | [8]; at 100.0 µM 14% | [9]; at 1.2 µM -19% | [9]; at 3.7 µM -23% | [9]; at 11.0 µM -39% | [9]; at 33.0 µM 32% | [10]; at 1.2 µM -2% | [10]; at 3.7 µM -2% | [10]; [17] 7% | [10]; at 11.0 µM -6% | [10]; at 33.0 µM 33% | [10]; [18] 4% | [10]; at 50.0 µM 67.2% | [11]; at 1.2 µM -23% | [11]; at 3.7 µM -25% | [11]; [17] -13% | [11]; at 11.0 µM -25% | [11]; at 33.0 µM -6% | [11]; [18] 49% | [11]; at 50.0 µM 12.9% | [12]; at 1.2 µM -40% | [12]; at 3.7 µM -23% | [12]; at 11.0 µM -41% | [12]; at 33.0 µM 31% | [13]; [17] -18% | [13]; [18] 33% | [13]; at 50.0 µM 40.5% | [14]; at 1.2 µM -14% | [14]; at 3.7 µM 2% | [14]; at 11.0 µM -10% | [14]; at 33.0 µM 23% | [15]; [17] 33% | [15]; [18] 44% | [15]; at 50.0 µM 32.6% | [16]; at 1.2 µM -22% | [16]; at 3.7 µM -7% | [16]; [17] 12% | [16]; at 11.0 µM 34% | [1]; at 1.2 µM -15% | [1]; at 3.7 µM -15% | [1]; at 11.0 µM -16% | [1]; at 33.0 µM 17% | [2]; at 1.2 µM -19% | [2]; at 3.7 µM -31% | [2]; at 11.0 µM -34% | [2]; at 33.0 µM 32% | [3]; at 1.2 µM 7% | [3]; at 3.7 µM 11% | [3]; at 11.0 µM 18% | [3]; at 33.0 µM 57% | [4]; [17] -24% | [4]; [18] 1% | [4]; at 50.0 µM 25.9% | [5]; at 1.2 µM -13% | [5]; at 3.7 µM -11% | [5]; at 11.0 µM -10% | [5]; at 33.0 µM 31%

CCCCCCCCCCCCOCCOCCOCC(N)=O
inactive: [6]; at 1.2 µM 15% | [6]; at 3.7 µM -11% | [6]; at 11.0 µM 1% | [7]; at 1.2 µM -39% | [7]; at 3.7 µM -39% | [7]; at 11.0 µM -41% | [8]; at 1.2 µM -14% | [8]; at 3.7 µM -20% | [8]; at 11.0 µM -11% | [8]; at 33.0 µM 10% | [9]; at 1.2 µM 9% | [9]; at 3.7 µM -8% | [9]; at 11.0 µM -10% | [10]; at 1.2 µM 6% | [10]; at 3.7 µM -1% | [10]; [17] 36% | [10]; at 11.0 µM 10% | [10]; [18] 36% | [11]; at 1.2 µM -6% | [11]; at 3.7 µM -6% | [11]; [17] 39% | [11]; at 11.0 µM 16% | [11]; [18] 29% | [12]; at 1.2 µM -9% | [12]; at 3.7 µM -11% | [12]; at 11.0 µM -17% | [13]; [17] 5% | [14]; at 1.2 µM -15% | [14]; at 3.7 µM -18% | [14]; at 11.0 µM -13% | [15]; [17] 61% | [16]; at 1.2 µM -6% | [16]; at 3.7 µM 1% | [16]; [17] 21% | [16]; at 11.0 µM -13% | [1]; at 1.2 µM -26% | [1]; at 3.7 µM -20% | [1]; at 11.0 µM -12% | [2]; at 1.2 µM -12% | [2]; at 3.7 µM -12% | [2]; at 11.0 µM 6% | [3]; at 1.2 µM -12% | [3]; at 3.7 µM -15% | [3]; at 11.0 µM -5% | [4]; [17] 26% | [4]; [18] 43% | [5]; at 1.2 µM -18% | [5]; at 3.7 µM -31% | [5]; at 11.0 µM -18%
active: [6]; at 33.0 µM 97% | [6]; at 100.0 µM 96% | [7]; at 33.0 µM 95% | [7]; at 100.0 µM 94% | [8]; at 100.0 µM 80% | [9]; at 33.0 µM 97% | [9]; at 100.0 µM 96% | [10]; at 33.0 µM 97% | [10]; at 50.0 µM 91.2% | [10]; at 100.0 µM 95% | [11]; at 33.0 µM 97% | [11]; at 50.0 µM 92.5% | [11]; at 100.0 µM 95% | [12]; at 33.0 µM 97% | [12]; at 100.0 µM 94% | [13]; [18] 98% | [13]; at 50.0 µM 93.3% | [14]; at 33.0 µM 96% | [14]; at 100.0 µM 93% | [15]; [18] 97% | [15]; at 50.0 µM 89.5% | [16]; at 33.0 µM 97% | [16]; [18] 97% | [16]; at 50.0 µM 91.5% | [16]; at 100.0 µM 94% | [1]; at 33.0 µM 97% | [1]; at 100.0 µM 96% | [2]; at 33.0 µM 93% | [2]; at 100.0 µM 96% | [3]; at 33.0 µM 96% | [3]; at 100.0 µM 94% | [4]; at 50.0 µM 91.1% | [5]; at 33.0 µM 97% | [5]; at 100.0 µM 95%
